Measured values published in PubChem BioAssay (NCATS).
Results filed as inconclusive are left out. Values without a mark were called inactive. Active and inactive are the calls of the source. Calls come from the whole dose curve; as a rule, active = well fitted cell-killing curve with a large enough effect; inconclusive = small, poorly fitted or top-dose-only effect, or effect the other way; inactive = flat fitted curve, though single readings scatter. Peptide text beside a SMILES is read from it. * marks the point of attachment. Hexanoyl = CCCCCC(=O)*

Assay: UWB1.289-WTBRCA1 Cancer Cell Toxicity qHTS against the NCATS CANVASS Library (AID 1347354)
Conditions: UWB1.289-WTBRCA1 viability, CellTiter-Glo luminescence, 72 h; series mostly up to 38.3 µM; activity change, negative = cytotoxicity: at the top concentration
From the text: Natural products and their derivatives continue to be wellsprings of nascent therapeutic potential. However, many laboratories have limited resources for biological evaluation, leaving their previously isolated or synthesized compounds largely or completely untested. To address this issue, the Canvass library of natural products was assembled (https://tripod.nih.gov/canvass), in collaboration with academic and industry researchers, for quantitative high-throughput screening (qHTS) across a diverse set of cell-based and biochemical assays. The pure (>85% purity by liquid chromatography/mass spectrometry [LC/MS]) Canvass library of 346 natural products were submitted by 45 academic laboratories and companies around the world. We collected pure natural products to circumvent deconvolution and structure elucidation due to time and resource limitations. The library was formatted into 1536-well plates and evaluated in 50 qHTS (in an 11-pnt concentration series) bioassays with broad scope of disease-relevant mechanisms. The resulting data set from 50 different assays was then systematically analyzed to identify overall trends and specific natural products with interesting biological activities. Reported herein are the results of each individual qHTS and their corresponding assay protocol. National Center for Advancing Translational Sciences (NCATS), Rockville, MD National Institute of Health (NIH), Bethesda, Maryland
Cancer Cell Toxicity COV-362, OV-KATE, OV-SAHO, UWB1.289, UWB1.289-WTBRCA1, HEK-293, HPAF-II, Panc-1005, SW1088, and U-118MG-screen protocol. 1. In a 1536 well, white solid bottom tissue culture plates (Corning 7494), corresponding cells (COV-362, OV-KATE, OV-SAHO, UWB1.289, UWB1.289-WTBRCA1, HEK-293, HPAF-II, Panc-1005, SW1088, or U-118MG) were dispensed in each well at a final concentration of 1000 cells / well (6uL volume) using the Multidrop Combi (Thermo Fisher Scientific) dispenser. 2. The plates were incubated for 4 hours at 37 degrees C/5% CO2/95% Rh. 3. Compounds were pin transferred (~23nL volume) via Wako Pin-tool (Wako Automation, Richmond VA) equipped with a 1536 pin head. The assay plates were treated with compounds in an 11-pnt concentration series with a final concentration range of […] to 85uM. 4. Bortezomib was used as a single dose control (0.5mM column 4, rows 1 - 32) at a final concentration of 1.9uM and as a 16pnt titration (1mM; 1:2 dilution; 16-points; n = 2; column 3, rows 1 - 32) with final concentration range of 0.1nM - 3.8uM. 5. The assay plates were incubated for 72 hours at 37 degrees C/5% CO2/95% Rh. 6. 3uL CellTiter-Glo detection reagent was then added to the plates (columns 2 - 48, rows 1 - 32) and incubated at room temperature for additional 15min. 7. Luminescence signal was acquired via the ViewLux plate reader (PerkinElmer) using a clear filter, 2 second exposure and 2x binning settings.
% is set by controls: 0 for no effect and ±100 for the full control effect; potency is the fitted concentration of half-maximal effect.

Row | Compound | outcome | activity change, negative = cytotoxicity | Potency
1 | CO[C@@H](C[C@@H](C)[C@@H](O)/C=C/C=C/CNC(=O)C(C)(C)[C@H](O)\C(C)=C/C=C\C=C\Cc1cnco1)[C@]1(O)[C@@H](C)C(=O)N(C)[C@@]12COC2=O | inactive | – | –
2 | COc1ccc([C@@H]2CC(=O)c3c(cc(O)c(C/C=C(\C)CCC=C(C)C)c3O)O2)cc1 | – | -3.16% [at 7.64 µM] | –
3 | C/C(=C\[C@H](C)C(=O)/C=C/CC1CC(=O)NC(=O)C1)[C@@H]1OC(=O)CCCC/C=C/[C@H](O)[C@@H](O)[C@@H]1C | – | -18% | –
4 | C=C[C@@]1(C)CC[C@@H]([C@H](C)C(C)=O)O1 | inactive | – | –
5 | CC[C@H](O)CCCCC[C@@H]1NC(=O)[C@H]2CCCCN2C(=O)[C@H]([C@H](C)CC)NC(=O)[C@H](Cc2cn(OC)c3ccccc23)NC1=O | – | -2.09% | –
6 | COc1cc2ccc(=O)oc2c(O)c1O[C@@H]1O[C@H](CO)[C@@H](O)[C@H](O)[C@H]1O | – | 18% [at 22.9 µM] | –
7 | C=C1C[C@]23C=CC(=O)[C@@](C)(CCCC(C)C(=O)N[C@@H](CO)C(=O)O)[C@@H]2C[C@@H]1CC3 (stereo not given in full) | inactive | – | –
8 | COC12OC1(C13OC1(OC)C(=O)c1cc4cc(C)oc(=O)c4c(O)c1C3O)C(O)c1c(cc3cc(C)oc(=O)c3c1O)C2=O (stereo not given) | – | 1.31% | –
9 | CCCc1c2c([nH]c(=O)c1C)C(=O)c1[nH]c(=O)c(C)c(CCC)c1C2=O | – | – | 7.47 µM (active)
10 | O[C@H]1C=C2[C@H]3CN(Cc4cc5c(cc43)OCO5)[C@H]2C[C@@H]1O | – | -17.6% | –
11 | C=CC(C)(C)C(=O)[C@@H](C)[C@@H]1CC[C@@](C)(C=C)O1 | inactive | – | –
12 | COc1cc(C2OCC3C(c4ccc(O)c(OC)c4)OCC23)ccc1O (stereo not given) | inactive [at 7.64 µM] | – | –
13 | COc1ccc([C@@H]2c3cc4c(cc3C(=O)C(C)C2C)OCO4)cc1OC (stereo not given in full) | – | 9.32% | –
14 | O=C1OC(CCO)c2cccc(O)c21 (stereo not given) | inactive | – | –
15 | C=C[C@@]1(C)CC[C@@H]([C@H](C)C(=O)/C=C/C(C)(C)O)O1 | – | -7.47% | –
16 | C[C@@]1(CCC(=O)Nc2c(O)ccc(C(=O)O)c2O)C(=O)C=C[C@]23C[C@H]4C[C@H](O[C@@]4(C)C2)C31 (stereo not given in full) | inactive | – | –
17 | O=C1CC(c2ccc(O)cc2)Oc2cc(O)ccc21 (stereo not given) | – | -13.4% | –
18 | C=C(C)CC[C@H](Cc1c(O)cc(O)c2c1O[C@H](c1ccc(O)cc1)CC2=O)C(=C)C | – | -25.8% | –
19 | COc1c(O)cc2c(c1O)C(=O)c1c(coc1C)C2=O | inactive | – | –
20 | C[C@@]12C[C@@H](C[C@@H]3C(=O)O[C@@H](c4ccoc4)[C@H](OC(=O)c4ccccc4)[C@@H]31)OC2=O | inactive | – | –

Row | Compound | outcome | activity change, negative = cytotoxicity | Potency
21 | CN1CCc2cc3c(c4c2C1(C)C(=O)c1cc(O)ccc1-4)OCO3 (stereo not given) | inactive | – | –
22 | C/C=C(/C)c1cc(O)c(C)c2c1Oc1cc(O)cc(C)c1C(=O)O2 | – | -11.2% | –
23 | CC(C)=CC[C@H]1C[C@@]2(CC=C(C)C)C(=O)[C@](CC=C(C)C)(C(=O)C(C(=O)c3ccccc3)=C2O)C1(C)C | – | – | 11.8 µM (active)
24 | C[C@]12CCC[C@](C)(C(=O)O)[C@@H]1CC[C@@]1(C)c3cocc3CC[C@H]21 | inactive | – | –
25 | COc1cc2oc3ccccc3c(=O)c2cc1OC | inactive [at 76 µM] | – | –
26 | CC1=C(C)C(=O)OC(C(C)C2(O)CCC3C4C5OC5C5(O)CC=CC(=O)C5(C)C4CCC32C)C1 (stereo not given) | – | -13.5% | –
27 | C[C@H](CCC(O)C(C)(O)CO)[C@@]1(O)CC[C@@]2(C)C3=C(CC[C@@]21C)[C@@]1(C)CCC(OC(=O)CCC(=O)O)C(C)(C)[C@@H]1CC3 (stereo not given in full) | – | -3.46% | –
28 | O[C@H]1c2ccccc2-c2c3c(cc4c2[C@@H]1NCC4)OCO3 | – | 1.19% | –
29 | C/C=C(/C)c1c(Cl)c(O)c(C)c2c1Oc1c(Cl)c(O)c(Cl)c(C)c1C(=O)O2 | – | -20.8% | –
30 | CCCCCC(=O)N[C@@H](CC(C)C)C(=O)N[C@H](C=O)CCC(=O)O (Hexanoyl-Leu-Glu-aldehyde) | inactive | – | –
31 | COc1ccc2[nH]c3c(c2c1)CCN1C[C@H]2C[C@@H](OC(=O)c4cc(OC)c(OC)c(OC)c4)[C@H](OC)[C@@H](OC)[C@H]2C[C@H]31 | – | -0.13% | –
32 | CC(=O)O[C@H]1c2ccccc2-c2c3c(cc4c2[C@@H]1N(C(C)=O)CC4)OCO3 | – | -22.1% | –
33 | COc1c(O)cc(O)c2c(=O)cc(-c3ccccc3)oc12 | – | -20.6% | –
34 | CC1=C2CC[C@]3(C)[C@H](CC=C4[C@@H]5CC(C)(C)CC[C@@H]5C(=O)[C@H](O)[C@]43C)[C@@]2(C)C=C(O)C1=O | – | 1.05% | –
35 | C[C@H]1C=C[C@H]2CCCC[C@@H]2[C@H]1C(=O)[C@H]1CC2=C(C(=O)O)CCN2C1=O | – | 0.939% | –
36 | O=C1CCC(=O)N(O)CCCCCNC(=O)CCC(=O)N(O)CCCCCNC(=O)CCC(=O)N(O)CCCCCN1 | – | -20.1% | –
37 | C[C@]12CC[C@]3(C1)[C@H](CC2=O)C[C@@H](OC(=O)c1ccccc1)[C@H]1[C@](C)(C(=O)O)CCC[C@@]13C | – | -1.28% | –
38 | CC[C@H]1[C@H](C)[C@H](c2cc(OC)c(OC)cc2OC)[C@@H](C)[C@H](c2cc(OC)c(OC)cc2OC)[C@@]12C=C(OC)C(=O)C=C2OC | – | 3.47% | –
39 | CCC(=O)N[C@@H](C[C@H](C)C(Cl)(Cl)Cl)C(=O)N1C(=O)C=C(OC)[C@@H]1CC(C)C | – | -0.611% | –
40 | COC(=O)[C@]1([C@H]2CCC(=O)O2)CC(=O)c2c(O)cc(C)cc2O1 | inactive | – | –
